The list shows a part of the results. Active and inactive are the calls of the source. Rule as the data show it: active = z-score above about 6.3; inactive = the rest.

The text below walks through data of PubChem BioAssay AID463200 (Sanford-Burnham Center for Chemical Genomics, 2010).

A short description of this experiment: toxicity to mouse AML12 liver cells – imaging, DAPI nuclear morphology imaging, counter-screen for hepatic lipid droplet formation project (AID 463200).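 Also: compound exposure lasted overnight at 37 °C before fixation.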 To be noted: AML12 mouse hepatocytes, DAPI nuclear morphology cytotoxicity imaging; at 5 µM; hits give high values; cells fed 100 µM oleate overnight.
As to `CCCN(CCC)c1nc2c(C)cccn2c(=O)c1/C=C1/SC(=S)N(Cc2ccco2)C1=O`, the z-score is -0.326 (inactive).

With `O=C(CN1CCc2cc3c(cc2C1)OCCCO3)Nc1ccccc1`, the z-score was 0.947 (inactive).

With `CN(C)c1ccc(Nc2c3c4c(cccc4n(C)c2=O)C(=O)c2ccccc2-3)cc1`, the z-score is 0.335 (inactive).

Consider `CCCCN1C(=O)/C(=C/C=C2/C=Cc3ccccc3N2CC)SC1=S`, for which the z-score was -0.15 (inactive).

For `CC(NC(=O)c1cccc2ccccc12)c1ccc2c(c1)CCCC2` (stereo unspecified), the z-score was 8.48 (active).

For the compound `O=[N+]([O-])c1ccccc1N/N=C1\CCc2ccccc21`, the z-score was -0.00245 (inactive).

In the case of `Cn1c(=O)[nH]c(=O)c2c1nc(N1CCN(C(c3ccccc3)c3ccccc3)CC1)n2CCO`, the z-score was 0.0379 (inactive).

On to `O=C1Nc2ccc(Br)cc2/C1=N/N=C/C1=C(N2CCOCC2)C(=C\c2ccccc2)/CC1`, for which the z-score was -1.9 (inactive).

On to `COCCCNC(=O)CN1C(=O)CSc2ccc(S(=O)(=O)N3CCOCC3)cc21`, for which the z-score is -0.296 (inactive).

As to `CCCc1ccc(-c2csc(NC(=O)Cc3cccs3)n2)cc1`, the z-score was -0.171 (inactive).

Consider `CCOc1ccc(CCNC(=O)CCc2nnc3ccc(N4CCCC4)nn23)cc1OCC`, for which the z-score was -0.773 (inactive).

On to `Cc1cc(C(=O)NC2CCCc3c2cnn3-c2cccc(C)c2C)c(C)o1` (stereo unspecified), for which the z-score is 0.206 (inactive).

In the case of `Cc1c(C(=O)NCc2ccccc2)cnn1-c1ccccc1`, the z-score was -0.784 (inactive).

As for `COc1cccc(/C=C(/CC(=O)Nc2ccc(N3CCOCC3)cc2)c2nc3ccccc3s2)c1`, the z-score was 0.0842 (inactive).

With `CCOc1ccc(CCNC(=O)Nc2ccccc2)cc1OCC`, the z-score is -0.203 (inactive).

`COc1cc(/C=N/NC(=O)Nc2ccccc2)ccc1OCCOc1ccccc1C`: the z-score is 4.44 (inactive).

Take `COc1ccc(C(C(=O)NC(C)(C)C)N(Cc2ccc(F)cc2)C(=O)CCC(=O)Nc2cc(C)on2)cc1` (stereo unspecified): the z-score was -0.0925 (inactive).

In the case of `CCc1ccc(NC(=O)C(C)OC(=O)/C=C/c2cccc([N+](=O)[O-])c2)cc1` (stereo unspecified), the z-score was 1.35 (inactive).

For the compound `CCCN(CCC)c1ccc(C(O)c2nnc(-c3ccccc3)o2)cc1` (stereo unspecified), the z-score is -0.662 (inactive).

Regarding `Cc1cc(NC(=O)CSc2nc(C(C)C)nc3sc4c(c23)CCC(C)C4)no1` (stereo unspecified), the z-score is -0.355 (inactive).

As for `COc1ccc(Cl)cc1NC(=O)CN(C)C(=O)CCCc1c[nH]c2ccccc12`, the z-score is 0.989 (inactive).

As to `CCOC(=O)C1=C(CC)OC(N)=C(C#N)C1c1ccc(F)cc1F` (stereo unspecified), the z-score was -0.275 (inactive).

In the case of `COc1ccc(/C=C(\NC(=O)c2ccc(OCC(C)C)cc2)C(=O)OCc2ccco2)cc1`, the z-score was -0.0226 (inactive).

For `COc1ccc(OC)c(-c2csc(-c3cccs3)n2)c1`, the z-score was -0.885 (inactive).

As for `Cc1ccc(N2C(=O)C(NC(=O)c3c(F)cccc3F)(C(F)(F)F)C3=C2CC(C)(C)CC3=O)cc1` (stereo unspecified), the z-score was -0.996 (inactive).

Consider `CC(C)(C)NC(=O)Cn1cnc2cc([N+](=O)[O-])ccc2c1=O`, for which the z-score was -1.05 (inactive).
